Drawing on PubChem BioAssay (EPA / NIEHS), this text covers outcome and AC50 for three compounds.

Settings in all cases: mRNA level, 48 h; actives raise or lower the signal
Read-out in assay [1]: Peroxisomal acyl-coenzyme A oxidase 1 (ACOX1) gene, ACOX1 (gene 51)
Description: LTEA_HepaRG_ACOX1: Life Technologies and Expression Analysis (LTEA) Assay for Peroxisomal acyl-coenzyme A oxidase 1 (ACOX1) gene using HepaRG (AID 2283467). The method, boiled down:
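Measured by qRT-PCR against three housekeeping genes: ACOX1 transcript change in human HepaRG cells after 48 h dosing. Concentrations ran up to 100 uM in half-log steps. Curves were fitted bidirectionally relative to 0.5% DMSO.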

Read-out in assay [2]: Alkaline Phosphatase, Placental (ALPP) gene, ALPP (gene 250)
Nature of the assay: LTEA_HepaRG_ALPP: Life Technologies and Expression Analysis (LTEA) Assay for Alkaline Phosphatase, Placental (ALPP) gene using HepaRG (AID 2283468). Summed up: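 qRT-PCR readout of ALPP mRNA (Fluidigm TaqMan), normalized to ACTB/GAPDH/POLR2A, after 48 h chemical exposure of HepaRG cells; 8-point half-log series, top 100 uM, 0.5% DMSO vehicle. Bidirectional curve fit versus DMSO baseline.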

Read-out in assay [3]: Bcl-2 (BAD) gene, BAD (gene 572)
Nature of the assay: LTEA_HepaRG_BAD: Life Technologies and Expression Analysis (LTEA) Assay for Bcl-2 (BAD) gene using HepaRG (AID 2283469). The method, boiled down: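 BAD transcript change, measured by qRT-PCR against three housekeeping genes and fitted in both directions relative to 0.5% DMSO, after 48 h chemical treatment of human HepaRG liver cells at concentrations up to 100 uM.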

Read-out in assay [4]: Bcl-2 (BAX) gene, BAX (gene 581)
Description: LTEA_HepaRG_BAX: Life Technologies and Expression Analysis (LTEA) Assay for Bcl-2 (BAX) gene using HepaRG (AID 2283470). The method, boiled down: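 HepaRG (human liver), 48 h exposure, duplicate wells. 8-pt curve, half-log from 100 uM, 0.5% DMSO. BAX transcript by TaqMan qRT-PCR; ACTB/GAPDH/POLR2A normalization; gain or loss vs DMSO baseline.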

Read-out in assay [5]: adenosine kinase (ADK) gene, ADK (gene 132)
Nature of the assay: LTEA_HepaRG_ADK: Life Technologies and Expression Analysis (LTEA) Assay for adenosine kinase (ADK) gene using HepaRG (AID 2283471). Summed up:
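Read-out is ADK transcript level measured by qRT-PCR and normalised to three housekeeping genes. Cells are human HepaRG, dosed for 48 h at up to 100 uM in 0.5% DMSO. Gain or loss of signal is fitted against DMSO controls.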

Read-out in assay [6]: Alpha-fetoprotein (AFP) gene, AFP (gene 174)
Description: LTEA_HepaRG_AFP: Life Technologies and Expression Analysis (LTEA) Assay for Alpha-fetoprotein (AFP) gene using HepaRG (AID 2283472). The method, boiled down: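 HepaRG, single lot; 48 h post-plating -> serum-free induction medium; cpd 8-pt, 100 uM top, half-log, 0.5% DMSO, duplicate, 48 h. RNA -> qRT-PCR AFP, norm ACTB/GAPDH/POLR2A. Bidirectional fit vs DMSO.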

Read-out in the next assay: BCL2L11 (gene 10018)
Description: LTEA_HepaRG_BCL2L11: Life Technologies and Expression Analysis (LTEA) Assay for Bcl-2 (BCL2L11) gene using HepaRG (AID 2283473). Summed up:
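HepaRG, 48 h exposure, 8-pt half-log series from 100 uM in 0.5% DMSO, duplicates; qRT-PCR (Fluidigm TaqMan) for BCL2L11, housekeeping-normalized; bidirectional curve fit relative to DMSO baseline.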

Read-out in assay [7]: Apolipoprotein A-V (APOA5) gene, APOA5 (gene 116519)
Nature of the assay: LTEA_HepaRG_APOA5: Life Technologies and Expression Analysis (LTEA) Assay for Apolipoprotein A-V (APOA5) gene using HepaRG (AID 2283474). The method, boiled down: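 HepaRG, 48 h chemical exposure in serum-free induction medium, 8-pt half-log series (top 100 uM), 0.5% DMSO vehicle, duplicates. Readout: APOA5 mRNA by qRT-PCR, housekeeping-normalized; bidirectional fit vs DMSO baseline.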

Read-out in assay [8]: Apoptosis regulator Bcl-2 (Homo sapiens) (UniProt P10415)
Nature of the assay: LTEA_HepaRG_BCL2: Life Technologies and Expression Analysis (LTEA) Assay for Bcl-2 gene using HepaRG (AID 2283475). Summed up:
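HepaRG, plated 48 h then switched to serum-free induction medium; dosed 48 h, 8 conc. (max 100 uM, half-log steps), duplicate, 0.5% DMSO. Lysis in RLT, RNA isolated, TaqMan qRT-PCR for BCL2; ACTB/GAPDH/POLR2A normalisation; bidirectional fit vs DMSO.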

Read-out in assay [9]: Bcl-2 (BID) gene, BID (gene 637)
Description: LTEA_HepaRG_BID: Life Technologies and Expression Analysis (LTEA) Assay for Bcl-2 (BID) gene using HepaRG (AID 2283476). The method, boiled down: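 Transcript levels of BID, measured by qRT-PCR and normalized to three housekeeping genes, were fitted bidirectionally against DMSO controls. Cells were HepaRG, dosed 48 h at up to 100 uM.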

Read-out in the next assay: Caspase-3 (Homo sapiens) (UniProt P42574)
Nature of the assay: LTEA_HepaRG_CASP3: Life Technologies and Expression Analysis (LTEA) Assay for cysteine-aspartic acid protease (CASP3) using HepaRG (AID 2283477). The method, boiled down: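 HepaRG, 48 h exposure, 8 conc. (top 100 uM, half-log steps, duplicate), 0.5% DMSO vehicle; qRT-PCR of CASP3 transcript, housekeeping-normalised (ACTB/GAPDH/POLR2A); bidirectional curve fit vs DMSO baseline.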

Read-out in assay [10]: Cytochrome P450 (CYP24A1), CYP24A1 (gene 1591)
Nature of the assay: LTEA_HepaRG_CYP24A1: Life Technologies and Expression Analysis (LTEA) Assay for Cytochrome P450 (CYP24A1) using HepaRG (AID 2283478). The method, boiled down: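 qRT-PCR read-out: CYP24A1 transcript levels normalized to three housekeeping genes, bidirectional curve fits against 0.5% DMSO baseline. Human HepaRG cells treated 48 h with chemicals at eight concentrations from 100 uM in half-log steps.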

Read-out in assay [11]: cysteine-aspartic acid protease (CASP8), CASP8 (gene 841)
Nature of the assay: LTEA_HepaRG_CASP8: Life Technologies and Expression Analysis (LTEA) Assay for cysteine-aspartic acid protease (CASP8) using HepaRG (AID 2283480). The method, boiled down:
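HepaRG, 48 h exposure, duplicate wells; 8 conc, half-log from 100 uM, 0.5% DMSO. Serum-free induction medium. CASP8 mRNA by TaqMan qRT-PCR, norm. ACTB/GAPDH/POLR2A; gain/loss fitted vs DMSO.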

Read-out in assay [12]: Cytochrome P450 (CYP2B6), CYP2B6 (gene 1555)
Nature of the assay: LTEA_HepaRG_CYP2B6: Life Technologies and Expression Analysis (LTEA) Assay for Cytochrome P450 (CYP2B6) using HepaRG (AID 2283481). The method, boiled down: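 Read-out is CYP2B6 mRNA by TaqMan qRT-PCR, normalized to three housekeeping genes and fitted bidirectionally against 0.5% DMSO baseline. Human HepaRG cells received test chemicals for 48 h, top concentration 100 uM, half-log dilutions.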

Read-out in assay [13]: Cytochrome P450 2C19 (Homo sapiens) (UniProt P33261)
Nature of the assay: LTEA_HepaRG_CYP2C19: Life Technologies and Expression Analysis (LTEA) Assay for CYP2C19 using HepaRG (AID 2283482). The method, boiled down: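 HepaRG, 48 h chemical exposure, 8-pt half-log series from 100 uM in 0.5% DMSO, duplicates. Readout: CYP2C19 mRNA by TaqMan qRT-PCR, housekeeping-normalized. Bidirectional fit vs DMSO baseline; phenobarbital 1mM as induction control.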

Read-out in a further assay: CYP2C8 (gene 1558)
Nature of the assay: LTEA_HepaRG_CYP2C8: Life Technologies and Expression Analysis (LTEA) Assay for CYP2C8 using HepaRG (AID 2283483). Summed up: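 CYP2C8 mRNA induction or loss, by qRT-PCR normalized to ACTB/GAPDH/POLR2A, is read in HepaRG cells after 48 h treatment. Concentrations run from 100 uM down in half-log dilutions, with 0.5% DMSO as vehicle and baseline.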

Read-out in the next assay: CYP2C9 (gene 1559)
Nature of the assay: LTEA_HepaRG_CYP2C9: Life Technologies and Expression Analysis (LTEA) Assay for CYP2C9 using HepaRG (AID 2283484). Summed up: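 Cells plated 48 h, switched to serum-free induction medium, then treated in duplicate for 48 h at eight concentrations (max 100 uM, 0.5% DMSO). RNA then analysed by qRT-PCR for CYP2C9; curves fitted in both directions relative to DMSO.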

Read-out in a further assay: CYP2E1 (gene 1571)
Nature of the assay: LTEA_HepaRG_CYP2E1: Life Technologies and Expression Analysis (LTEA) Assay for CYP2E1 using HepaRG (AID 2283485). The method, boiled down: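 Human liver line HepaRG, plated 48 h, then serum-free induction medium + chemical x 48 h; 8-pt CRC from 100 uM, half-log, 0.5% DMSO, n=2. Readout: CYP2E1 mRNA qRT-PCR vs ACTB/GAPDH/POLR2A; bidirectional fit vs DMSO.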

Read-out in another assay: CYP4A11 (gene 1579)
Description: LTEA_HepaRG_CYP4A11: Life Technologies and Expression Analysis (LTEA) Assay for CYP4A11 using HepaRG (AID 2283486). Summed up: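 CYP4A11 transcript levels were quantified by TaqMan qRT-PCR after HepaRG human liver cells were treated for 48 hours with test chemicals (top 100 uM, half-log dilutions, 0.5% DMSO). Gain or loss of signal was fitted relative to DMSO.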

Read-out in assay [14]: Cytochrome P450 (CYP1A2), CYP1A2 (gene 1544)
Nature of the assay: LTEA_HepaRG_CYP1A2: Life Technologies and Expression Analysis (LTEA) Assay for Cytochrome P450 (CYP1A2) using HepaRG (AID 2283479). Summed up: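 HepaRG, 48 h exposure, top 100 uM, half-log 8-pt, 0.5% DMSO vehicle, duplicates. Readout: TaqMan qRT-PCR of CYP1A2 mRNA, housekeeping-normalized (ACTB/GAPDH/POLR2A). Gain/loss fit relative to DMSO baseline.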

The source made the active and inactive calls. The calls were made as follows: active = hit-call score of the fitted dose curve at least 0.9, where 1 is the maximum; inactive = score below 0.9.

Chain of Caspase-3 (Homo sapiens) (P42574 whole entry, looked up): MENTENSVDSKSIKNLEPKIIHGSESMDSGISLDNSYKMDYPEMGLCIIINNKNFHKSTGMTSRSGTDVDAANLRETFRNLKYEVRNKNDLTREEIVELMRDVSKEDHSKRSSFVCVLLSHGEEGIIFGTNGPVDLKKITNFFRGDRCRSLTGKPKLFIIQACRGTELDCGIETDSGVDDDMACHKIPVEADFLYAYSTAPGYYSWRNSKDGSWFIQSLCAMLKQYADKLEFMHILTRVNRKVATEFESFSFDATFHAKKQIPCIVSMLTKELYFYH
Chain of Cytochrome P450 2C19 (Homo sapiens) (P33261 whole entry, looked up): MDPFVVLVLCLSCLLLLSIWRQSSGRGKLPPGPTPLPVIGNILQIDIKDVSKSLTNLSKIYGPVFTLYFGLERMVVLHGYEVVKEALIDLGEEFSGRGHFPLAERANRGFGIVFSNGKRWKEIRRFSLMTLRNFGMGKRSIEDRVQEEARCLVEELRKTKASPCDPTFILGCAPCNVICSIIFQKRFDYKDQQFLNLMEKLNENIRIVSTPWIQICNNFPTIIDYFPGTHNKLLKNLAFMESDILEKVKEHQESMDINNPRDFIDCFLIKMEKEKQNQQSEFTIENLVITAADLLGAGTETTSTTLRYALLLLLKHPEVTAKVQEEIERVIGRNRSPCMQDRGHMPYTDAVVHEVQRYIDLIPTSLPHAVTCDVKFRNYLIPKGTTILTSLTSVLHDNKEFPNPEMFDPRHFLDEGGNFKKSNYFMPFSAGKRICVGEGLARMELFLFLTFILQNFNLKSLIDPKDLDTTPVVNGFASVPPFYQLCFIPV
Chain of Apoptosis regulator Bcl-2 (Homo sapiens) (P10415 whole entry, looked up): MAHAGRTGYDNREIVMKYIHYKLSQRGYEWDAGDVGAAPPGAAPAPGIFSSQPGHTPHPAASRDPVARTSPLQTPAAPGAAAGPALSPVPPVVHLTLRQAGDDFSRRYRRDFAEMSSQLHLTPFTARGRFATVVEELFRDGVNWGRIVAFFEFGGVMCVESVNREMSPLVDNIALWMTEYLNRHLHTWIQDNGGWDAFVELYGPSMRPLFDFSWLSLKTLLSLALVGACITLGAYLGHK

For `CC(=O)CC(c1ccccc1)c1c(O)c2ccccc2oc1=O` (configuration not stated), the compound was classed as inactive in assay [1], in assay [2], in [3], in assay [4], in assay [5] and in [6]. Moreover, the compound was classed as inactive (with BCL2L11 (gene 10018); in [7]; in [8]; in [9]; with Caspase-3 (Homo sapiens); in [10]). Also, the call (in assay [11]; with CYP2C8 (gene 1558); in the assay with CYP2C9 (gene 1559); with CYP4A11 (gene 1579)) was inactive. Also, the figures for the concentration at half-maximal activity (AC50) (in assay [12]; in [13]; in the assay with CYP2E1 (gene 1571)) were 29.7 µM (active), 5.47 µM (active) and 73.8 µM (active), respectively.
With `CC(C)(C)c1ccccc1`, the outcome (in [1]; in [2]; in assay [3]; in assay [5]; in assay [6]; with BCL2L11 (gene 10018)) was inactive. The compound was called inactive (in assay [7]; in assay [8]; in [9]; with Caspase-3 (Homo sapiens); in [10]; in assay [14]). Besides, the compound was called inactive (in assay [11]; in assay [12]; in assay [13]; with CYP2C8 (gene 1558); in the assay with CYP2C9 (gene 1559); in the assay with CYP2E1 (gene 1571)). Moreover, the compound was called inactive with CYP4A11 (gene 1579).
In the case of `O=C1c2c(O)cccc2Cc2cccc(O)c21`, the compound was called inactive (in assay [1]; in assay [2]; in assay [3]; in assay [5]; in [6]; with BCL2L11 (gene 10018)). Moreover, the compound was classed as inactive (in [7]; in [8]; in [9]; with Caspase-3 (Homo sapiens); in assay [10]; in assay [11]). Further, the compound was classed as inactive (in assay [12]; in assay [13]; with CYP2C8 (gene 1558); in the assay with CYP2C9 (gene 1559); with CYP2E1 (gene 1571); with CYP4A11 (gene 1579)). The concentration at half-maximal activity (AC50) in assay [14] is 18.2 µM (active).

By AC50 is commonly meant the concentration at which the activity in the assay is half-maximal.
